Assay [1] is described as follows: TOX21_p53_BLA_p2_viability: Viability Assessment in the Tox21 HCT-116 p53 Agonism Beta-lactamase Assay, Phase 2 (AID 2283591).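 Further: actives lower the ATP signal meaning cytotoxicity.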 In a few lines:
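HCT-116 p53-bla cells (4000/well) rested 5 h at 37C, then received compounds in DMSO (217-fold dilution) for 16 h at 37C, 5% CO2. After the CCF4 read, CellTiter-Glo was added; ATP luminescence was read after 30 min at room temperature.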

Assay [2] is described as follows: TOX21_p53_BLA_p3_viability: Viability Assessment in the Tox21 HCT-116 p53 Agonism Beta-lactamase Assay, Phase 3 (AID 2283593).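 Further: cells exposed to compound for 16 h before reading.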 In a few lines:
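HCT-116 cells (4000/well) rested 5 h at 37C, then got DMSO compounds by pin tool (217-fold dilution) for 16 h at 37C, 5% CO2. After the bla read, CellTiter-Glo was added and luminescence read at 30 min, room temperature.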

The target in assay [3] is Cellular tumor antigen p53 (Homo sapiens) (UniProt P04637). The assay is described as follows: TOX21_p53_BLA_p5_ratio: Tox21 HCT-116 p53 Agonism Beta-lactamase Assay, Ratio, Phase 5 (AID 2283599). The procedure, abridged: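 HCT-116 cells carrying a p53-inducible beta-lactamase reporter were seeded at 4000 cells/well and dosed after 5 h with compound in DMSO (217-fold dilution). After 16 h at 37C, CCF4-AM substrate was added for 2 h, and the 460/530 nm emission ratio was scored as gain-of-signal versus DMSO.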

Assay [4] is described as follows: TOX21_p53_BLA_p5_viability: Viability Assessment in the Tox21 HCT-116 p53 Agonism Beta-lactamase Assay, Phase 5 (AID 2283600). In a few lines: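 Workflow: seed 4000 cells per well, wait 5 h, add compounds (DMSO, 217-fold dilution), incubate 16 h, load CCF4-AM 2 h, add CellTiter-Glo, read luminescence after 30 min.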
Assay [5] deals with Cellular tumor antigen p53 (Homo sapiens) (UniProt P04637). Put plainly: TOX21_p53_BLA_p4_ratio: Tox21 HCT-116 p53 Agonism Beta-lactamase Assay, Ratio, Phase 4 (AID 2283601). In a few lines:
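HCT116 cells carrying an inducible beta-lactamase reporter were plated at 4000 cells/well, rested 5 h, then exposed to compounds in DMSO (217-fold dilution) for 16 h at 37C. CCF4-AM substrate was loaded 2 h at room temperature; 460/530 nm emission ratio scored gain-of-signal versus DMSO.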

Assay [6] in a line: TOX21_p53_BLA_p4_viability: Viability Assessment in the Tox21 HCT-116 p53 Agonism Beta-lactamase Assay, Phase 4 (AID 2283597).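 Further: hits lower the luminescence signal meaning cytotoxicity.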 In a few lines:
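Readout: ATP luminescence (CellTiter-Glo), measured 30 min after reagent addition at RT. The reagent followed a 2 h CCF4-AM incubation, and the cells had been exposed to compound for 16 h at 37C.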

Assay [7] has as its target PGR (gene 5241) (UniProt P06401). The assay is described as follows: TOX21_PR_BLA_Followup_Antagonist_ratio: Tox21 HEK293 Progesterone Receptor (PR) Antagonism Beta-lactamase Follow-Up Assay, Ratio (AID 2283934).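 Further: PR-UAS-bla HEK293T cells stimulated with 1 nM R5020 agonist for 16 hr.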 In a few lines:
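Readout is the blue/green (ch2/ch1) substrate cleavage ratio after 2 hours at room temperature, following 16 hr co-treatment of PR-bla HEK293T cells with compound and 1nM promegestone. Multiplexed CellTiter-Glo viability flags cytotoxicity; DMSO baseline.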

Assay [8] is described as follows: TOX21_PR_BLA_Followup_Antagonist_viability: Viability Assessment in the Tox21 HEK293 Progesterone Receptor (PR) Antagonism Beta-lactamase Follow-Up Assay (AID 2283936).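 Further: cells exposed to compound with R5020 agonist for 16 h; hits lower the luminescence signal meaning cytotoxicity.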 In a few lines: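 PR-UAS-bla HEK293T cells in medium with 2% charcoal-stripped FBS were treated with compounds plus R5020 for 16 hr at 37C. After the beta-lactamase read, CellTiter-Glo was added to the same wells and luminescence read after 30 min at room temperature.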

Assay [9] has as its target PGR (gene 5241) (UniProt P06401). The assay is described as follows: TOX21_PR_LUC_Followup_Antagonist: Tox21 HEK293 Progesterone Receptor (PR) Antagonism Luciferase Follow-Up Assay (AID 2283938).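 Further: curve fitted upward as signal gain over DMSO baseline despite antagonist label.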 In a few lines: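 Cells are grown 5 days in charcoal-stripped-FBS assay medium, plated, left 5 h, then dosed with compound and incubated 16 h. ONE-Glo reagent is added and luminescence read after 30 min.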

Assay [10] can be described thus: TOX21_PR_LUC_Followup_Agonist_viability: Viability Assessment in the Tox21 HEK293 Progesterone Receptor (PR) Agonism Luciferase Follow-Up Assay (AID 2283941).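 Further: loss of signal means cytotoxicity so actives lower viability.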 In a few lines:
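Cytotoxicity counter-readout in the PR-A luciferase reporter line HEK293, with 16 h compound exposure at 37C after cells were cultured in charcoal-stripped serum. Cellular ATP quantified by CellTiter-Glo luminescence.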

The nature of assay [11]: TOX21_PR_BLA_Followup_Agonist_viability: Viability Assessment in the Tox21 HEK293 Progesterone Receptor (PR) Agonism Beta-lactamase Follow-Up Assay (AID 2283935).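 Further: signal loss means lower viability so actives are cytotoxic.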 The procedure, abridged:
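Run multiplexed with the beta-lactamase FRET read, this endpoint measures ATP by CellTiter-Glo luminescence (30 min, room temperature). PR-UAS-bla HEK293T cells received compound 6 hr after plating and were then incubated 16 hr at 37C in 2% stripped serum.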

The target of assay [12] is Cellular tumor antigen p53 (Homo sapiens) (UniProt P04637). Put plainly: TOX21_p53_BLA_p3_ratio: Tox21 HCT-116 p53 Agonism Beta-lactamase Assay, Ratio, Phase 3 (AID 2283596). The procedure, abridged:
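Cells were seeded at 4000/well, rested 5 h at 37C, then dosed with DMSO compound solutions (217-fold dilution) for 16 h. CCF4-AM substrate was loaded for 2 h at room temperature, and the 460/530 nm emission ratio was fitted for gain of signal versus DMSO.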

Results filed as inconclusive are left out. Activity calls are given as the source filed them. How the source made its calls: active means hit-call score of the fitted dose curve at least 0.9, where 1 is the maximum; inconclusive means response in the unintended direction; inactive means score below 0.9.

As a reminder, the AC50 is the concentration at which the activity in the assay is half-maximal.

Sequence of Cellular tumor antigen p53 (Homo sapiens) (P04637 whole entry, looked up): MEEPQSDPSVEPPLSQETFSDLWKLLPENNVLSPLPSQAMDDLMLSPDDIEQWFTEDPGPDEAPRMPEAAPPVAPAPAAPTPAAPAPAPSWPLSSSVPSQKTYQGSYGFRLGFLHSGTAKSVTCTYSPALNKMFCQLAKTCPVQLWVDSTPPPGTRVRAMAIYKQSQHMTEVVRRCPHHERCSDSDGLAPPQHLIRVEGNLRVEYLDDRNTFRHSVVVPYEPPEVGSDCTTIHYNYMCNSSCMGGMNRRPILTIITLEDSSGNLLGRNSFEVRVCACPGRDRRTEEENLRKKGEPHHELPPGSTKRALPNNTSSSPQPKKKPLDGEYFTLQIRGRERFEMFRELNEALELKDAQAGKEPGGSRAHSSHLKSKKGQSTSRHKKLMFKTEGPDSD
Sequence of PGR (gene 5241) (P06401 whole entry, looked up): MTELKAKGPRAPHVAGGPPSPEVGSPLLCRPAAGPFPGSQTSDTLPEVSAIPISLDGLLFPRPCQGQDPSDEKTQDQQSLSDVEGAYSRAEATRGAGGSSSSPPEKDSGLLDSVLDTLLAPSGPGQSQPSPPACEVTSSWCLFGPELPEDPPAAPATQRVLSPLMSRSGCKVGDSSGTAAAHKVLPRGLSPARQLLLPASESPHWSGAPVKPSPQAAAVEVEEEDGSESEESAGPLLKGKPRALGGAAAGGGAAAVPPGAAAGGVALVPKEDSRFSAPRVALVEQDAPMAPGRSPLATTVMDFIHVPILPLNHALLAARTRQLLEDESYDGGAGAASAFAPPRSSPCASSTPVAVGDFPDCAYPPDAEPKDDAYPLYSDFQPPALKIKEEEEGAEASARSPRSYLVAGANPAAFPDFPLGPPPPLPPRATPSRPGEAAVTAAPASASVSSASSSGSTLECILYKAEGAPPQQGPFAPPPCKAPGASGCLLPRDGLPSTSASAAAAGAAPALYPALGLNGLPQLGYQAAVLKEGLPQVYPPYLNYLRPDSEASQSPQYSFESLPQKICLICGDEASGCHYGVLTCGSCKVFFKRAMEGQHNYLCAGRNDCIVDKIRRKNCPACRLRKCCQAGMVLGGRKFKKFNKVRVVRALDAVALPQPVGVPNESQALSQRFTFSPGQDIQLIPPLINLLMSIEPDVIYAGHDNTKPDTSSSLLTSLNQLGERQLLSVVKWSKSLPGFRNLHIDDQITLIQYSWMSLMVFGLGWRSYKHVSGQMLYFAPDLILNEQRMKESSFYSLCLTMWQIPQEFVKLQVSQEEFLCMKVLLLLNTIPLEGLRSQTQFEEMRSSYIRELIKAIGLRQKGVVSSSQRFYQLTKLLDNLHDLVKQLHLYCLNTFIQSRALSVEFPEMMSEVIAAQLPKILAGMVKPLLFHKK

As to `O=C1OCCO1`, the result in assay [1], in [2], in assay [3] and in [4] was inactive.
For `CC(=O)Oc1cc2c(s1)CCN(C(C(=O)C1CC1)c1ccccc1F)C2` (configuration not stated), the outcome in [1], in assay [2] and in [4] was inactive.
As to `C[N+]1(CCCCC[N+]2(C)CCCC2)CCCC1`, the result in assay [1], in [2], in assay [3] and in [5] was inactive.
For the molecule `CCN(CC)CCOCCOC(=O)C1(c2ccccc2)CCCC1`, the molecule was called inactive in assay [1], in assay [2], in assay [6], in assay [4] and in assay [5].
On to `CC(C)(CC(=O)O)C(=O)O`, for which the call in assay [1], in assay [2], in assay [3] and in [4] was inactive.
Turning to `C[C@@H]1C[C@H]2[C@@H]3C[C@H](F)C4=CC(=O)C(Cl)=C[C@]4(C)[C@@]3(F)[C@@H](O)C[C@]2(C)[C@@]1(O)C(=O)CO`, the outcome in assay [1], in [2], in [3], in assay [4], in assay [7] and in assay [8] was inactive. For the same molecule, the call in [9] and in assay [10] was inactive.
With `O=C(O)CCC(=O)Nc1ccc(S(=O)(=O)Nc2nccs2)cc1`, the result in assay [1], in assay [2], in assay [3], in [4] and in assay [5] was inactive.
For the molecule `NCc1ccccc1Sc1ccccc1CO`, the result in [1], in assay [2], in [6] and in assay [5] was inactive.
Regarding `O=C(O)COc1nn(Cc2ccccc2)c2ccccc12`, the molecule was classed as inactive in assay [1], in assay [2], in assay [6], in assay [4] and in assay [5].
For `COC(=O)C(c1ccccc1Cl)N1CCc2sccc2C1` (configuration not stated), the molecule was called inactive in assay [1], in assay [2], in [3], in assay [4], in [11] and in assay [8]. Also, the result in [10] was inactive. The AC50 is 28.9 µM (active) in assay [7] and 23 µM (active) in assay [9].
`C[C@H]1C[C@H]2[C@@H]3CCC4=CC(=O)C=C[C@]4(C)[C@@]3(Cl)[C@@H](O)C[C@]2(C)[C@@]1(O)C(=O)CO`: the call in [1], in assay [2], in assay [6], in [4], in assay [5] and in assay [7] was inactive. Moreover, the molecule was classed as inactive in assay [11], in [9] and in [10].
As to `C=C(C)C(=O)OCCCCCCCCCCOC(=O)C(=C)C`, the result in assay [1], in assay [2] and in assay [3] was inactive.
For the molecule `SCCCCCCCCS`, the molecule was classed as inactive in [1], in assay [12], in assay [6] and in assay [3].
With `O.O=C([O-])CC([S-])C(=O)[O-].[Au+].[Na+].[Na+]` (configuration not stated), the result in assay [1], in assay [12], in assay [6] and in [3] was inactive.
Turning to `CS(=O)(=O)OCCCNCCCOS(C)(=O)=O`, the molecule was called inactive in [1], in assay [12], in assay [6], in assay [3], in assay [4] and in [5].

Values taken from PubChem BioAssay (EPA / NIEHS).
